This assay in a line: anti-His antibody binders, primary screen, artefact control for SMM control protein annotation, biochemical, small-molecule microarray, 635 nm fluorescence (AID 1128).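 Further: score merges feature fluorescence with signal-to-noise for each printed compound spot.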 Particulars: anti-His Alexa647 antibody binding, higher = more signal.
`C=CC[C@]1(C(=O)O)N=C(c2ccc(OCCCO)cc2)O[C@H]1c1ccccc1CN=[N+]=[N-]` gave a composite z-score of 0.518. In turn, `C[N+](C)(C)CCCCNC(=O)[C@H]1C[C@H]2C(=O)N3CCC[C@H]3C(=O)N2[C@H]1c1ccc(O)cc1` registered a composite z-score of 2.67.

In turn, `[N-]=[N+]=NCc1ccccc1[C@@H]1OC(c2ccc(OCCCO)cc2)=N[C@]1(Cc1ccccc1)C(=O)O` registered a composite z-score of 1.25.

In turn, `CN(C)CCCN1C(=O)[C@@]2(c3ccc([N+](=O)[O-])cc3)CC(=O)N(C3CCCCC3)[C@@H]2c2ccc(CO)cc21` yielded a composite z-score of 0.0598.

As for `CCOC1=C2C(c3ccc(C)cc3)N(S(=O)(=O)c3ccc(C)cc3)CC2n2c(=O)n(-c3ccccc3)c(=O)n2C1` (stereo unspecified), the composite z-score was 0.229. The value for `O=C1c2ccccc2[C@](Cc2ccccc2I)(C(=O)O)[C@H](c2ccc(CO)cc2)N1Cc1ccccc1C(F)(F)F` was 1.3. The value for `CCCCCCCCCCC(O)C1C=CC2C(=O)N(c3ccccc3)C(=O)C2N1Nc1ccc([N+](=O)[O-])cc1` (stereo unspecified) was 0.774. As for `CCOC(=O)C1=CC[C@@H](c2cccc(Cl)c2)N(S(=O)(=O)c2ccc(C)cc2)[C@H]1c1ccc(C#N)cc1`, the composite z-score came out at 0.931.

In the case of `CCCCCCC#C[Si](O[C@H](c1ccccc1)c1cn([C@H](C)c2ccccc2)nn1)(C(C)C)C(C)C`, the composite z-score was 0.475.

The molecule `O=C(NCC(F)(F)F)[C@@H]1c2ccccc2C(=O)N(Cc2ccccc2)[C@H]1c1ccc(CO)cc1` returned a composite z-score of 1.52. The value for `O=C1OCC=C[C@H]2OC34C=CCN(c5ccc(Cl)cc5)C(=O)[C@H]3N(CCCO)C(=O)[C@@H]4[C@@H]12` (stereo partly specified) was -0.562; that for `CCOC(=O)N1C(c2ccc(OCCCO)cc2)=NC(C(=O)OC)N1C(=O)OCC` (stereo unspecified) was 0.369.

Regarding `Cc1ccc(S[C@]2(C(=O)NCC(F)(F)F)CC(=O)N(C3Cc4ccccc4C3)[C@@H]2c2ccc(CO)cc2I)cc1`, the composite z-score is -1.2. The same measure for `[N-]=[N+]=Nc1ccccc1C[C@]1(C(=O)N2CCCCC2)N=C(c2ccc(OCCCO)cc2)O[C@H]1c1ccccc1N=[N+]=[N-]`: 1.6; for `C=CCNC(=O)[C@H]1[C@@H]2C(=O)O[C@@H](c3ccccc3)[C@@H](c3ccccc3)N2[C@@H](c2ccc(O)cc2)[C@]12C(=O)Nc1ccc(C#Cc3ccc(OC)cc3)cc12`: 0.194; for `[N-]=[N+]=NCc1ccccc1C[C@]1(C(=O)NCc2ccccc2)COC(c2ccc(OCCCO)cc2)=N1`: 0.519. The value for `O=C1OCC=C[C@H]2OC34C=CCN(CCN5CCOCC5)C(=O)[C@H]3N(CCCCCCO)C(=O)[C@@H]4[C@@H]12` (stereo partly specified) was 3.21.

`[N-]=[N+]=Nc1ccccc1[C@H]1OC(c2ccc(OCCCO)cc2)=N[C@@]1(CCS(=O)(=O)c1ccccc1)C(=O)N1CCOCC1` returned a composite z-score of 2.83.

Molecule `COC(=O)[C@@]1(Cc2ccccc2)[C@H]2c3cc(C(=O)N(C)C)n(Cc4cc(F)c(F)c(F)c4)c3C[C@H]2CN1C(=O)c1ccccc1` gave a composite z-score of 2.19.

For `O=C1O[C@H](c2ccccc2)[C@H](c2ccccc2)N2[C@H]1[C@@H](C(=O)N1CCCCCCC1)[C@]1(C(=O)Nc3ccc(C#CC4=CCCCC4)cc31)[C@H]2c1ccc(O)cc1`, the composite z-score turned out to be 3.04. On to `[N-]=[N+]=NCc1ccccc1C[C@]1(C(N)=O)N=C(c2ccc(OCCCO)cc2)O[C@H]1c1ccccc1N=[N+]=[N-]`, for which the composite z-score is 2.21. `C=CCOC(=O)[C@H]1[C@@H]2C(=O)O[C@@H](c3ccccc3)[C@@H](c3ccccc3)N2[C@@H](c2ccc(OCCOC(=O)[C@H]3C[C@H]4C(=O)N[C@@H](CCCC[N+](C)(C)C)C(=O)N4[C@H]3c3ccc(O)cc3)cc2)[C@]12C(=O)Nc1ccccc12`: the composite z-score came to 0.94. Molecule `CC(C)NC(=O)[C@@]1(c2ccc([N+](=O)[O-])cc2)CC(=O)N(C(C)C)[C@@H]1c1ccc(CO)cc1` showed a composite z-score of 0.0052.

Take `COc1ccc([Si](C)(C)[C@@H]2[C@@H](CCn3cc([C@H](O)c4ccccc4)nn3)O[C@]3(C(=O)N(C)c4ccccc43)[C@H]2C)cc1`: the composite z-score came out at 0.214. Molecule `COCCOC(=O)N1C(=O)[C@@]2(c3cc(C#CC4=CCCCC4)ccc31)[C@H](C(=O)N1CCN(c3ncccn3)CC1)[C@H]1C(=O)O[C@H](c3ccccc3)[C@H](c3ccccc3)N1[C@@H]2c1ccc(OCCO)cc1` yielded a composite z-score of 1.07. `C=CCOC(=O)[C@@H]1[C@H]2C(=O)O[C@H](c3ccccc3)[C@H](c3ccccc3)N2[C@H](c2ccc(OCCOC(=O)[C@H]3C[C@H]4C(=O)N[C@@H](CC(C)C)C(=O)N4[C@H]3c3cccc(OCCO)c3)cc2)[C@@]12C(=O)Nc1ccc(I)cc12` registered a composite z-score of 2.26.
